Laboratory results from PubChem BioAssay AID1454 (National Center for Advancing Translational Sciences (NCATS), 2008).
The campaign covered roughly 130,000 compounds. About 550 (0.42%) were called active. About 4% were inconclusive and are not listed. This is one part of a sample in which actives are shown more often than they occur. Values without a mark were called inactive. Calls follow the shape of the dose curve; as a rule, active = well fitted inhibition curve with a large enough effect; inconclusive = small, poorly fitted or top-dose-only effect, or effect the other way; inactive = flat fitted curve, though single readings scatter.

Assay: qHTS Assay for Inhibitors of the ERK Signaling Pathway using a Homogeneous Screening Assay; Stimulation with EGF; also: nearly all actives have a fitted effect of over 55% in size;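 as to activity change, negative = inhibition: plate controls were stimulated vehicle wells for no effect and unstimulated vehicle basal for full effect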
Conditions: HEK293-V1b, EGF-stimulated phospho-ERK AlphaScreen; series mostly up to 57.5 µM; activity change, negative = inhibition: at the top concentration
Excerpt: NIH Chemical Genomics Center [NCGC]
NIH Molecular Libraries Screening Centers Network [MLSCN]
Assay Submitter (PI): Dr. Wei Zheng, NCGC/NIH
The Ras/extracellular-signal-regulated kinase (ERK) mitogen activated protein (MAP) kinase signaling pathway (ERK1/2 cascade) plays a key role in transmitting signals from the cell surface to the nucleus (Nishida and Gotoh 1993; Chang and Karin, 2001). The cascade is initiated by the small G-protein Ras, which recruits Raf from the cytosol, where activation occurs. Alternatively, this pathway can be activated by elevating intracellular cAMP, or by activation of a receptor tyrosine kinase as epidermal growth factor receptor.
Activation of the ERK pathway is essential in increased cell division and cell survival. Sustained and constitutive activation of the ERK pathway, however, has been linked to uncontrolled cell proliferation, increased cell survival, and tumor progression. Thus, the ERK has been as an attractive target for cancer chemotherapy in the past few years (Sebolt-Leopold and Herrera, 2004). Given its physiological and pathological importance, assessment of ERK phosphorylation has been broadly performed in both basic research and drug discovery. Most assays for the measurement of ERK phosphorylation use the antibody-based detection methods, such as western blot and ELISA. These assays require multiple reagent additions with cell wash steps and are not suitable for high throughout screening.
The current cell-based ERK phosphorylation assay was performed using AlphaScreen platform. AlphaScreen is a two bead-based proximity-dependent chemical energy transfer luminescent assay platform. The assay reagents (ERK SureFire(TM) kit) were supplied from TGR BioSciences (Australia). In the presence of specific antibodies, phosphorylated ERK will bring "donor" and "acceptor" beads to a proximity range (<200 nm), and subsequently lead a chemical luminescent reaction upon exciting donor beads with 680 nm laser. To exclude the assay-related false positives, we used a biotinylated rabbit IgG to perform counter-screen. The biotinylated antibody mimics the phosphorylated ERK1/2 for bringing streptavidin coated beads and protein-A coated beads to a proximity range for the AlphaScreen detection.
NCGC Assay Protocol Summary:
HEK293 cells stably expressing type-1 vasopressin receptor (V1b) were maintained in DMEM medium (Invitrogen, Carlsbad, CA) at 37C under a humidified atmosphere containing 5% CO2 and 95% air. The medium contained 10% FBS, 2 mM L-glutamine, non-essential amino acid, pyruvate and 50 U/ml penicillin and 50 ug/ml streptomycin (Invitrogen). The aliquots of frozen cells were stored at -135C and used for the compound screening. All compounds were screened as titrations from 0.6 nM to 46 uM final concentration. Epidermal growth factor (EGF) was used to stimulate the ERK phosphorylation pathway. The ERK phosphorylation in cells was determined using an AlphaScreen assay kit provided by […]. Data were normalized to the controls for basal activity (DMSO only) and 100% activation (25 nM EGF). AC50 values were determined from concentration-response data modeled with the standard Hill equation.
(1) Seed 4 ul/well of resuspended frozen HEK293 cells containing 2000 cells in white 1536-well plates for overnight with 1% FBS at 37C under a humidified atmosphere containing 5% CO2 and 95% air.
(2) Add 23 nL compounds in DMSO solution. The final titration was 0.6 nM to 46 uM.
(3) Incubate at 37C for 30 min.
(4) Dispense 0.5uL EGF (25 nM in final)
(5) Incubate at 37C for 5 min.
(6) Dispense 0.5uL of 1:2 diluted 5x lysis buffer.
(7) Incubate at 37C for 10 min.
(8) Dispense 1.5uL of mixture of activation buffer and reaction buffer with AlphaScreen beads (streptavidin donor beads and protein-A acceptor beads, 10 ng/well for each).
(9) Incubate at room temperature for 5 hr.
(10) Detect the assay plate in an EnVision plate reader (PerkinElmer) using the AlphaScreen detection mode.
[…]
Potency is read from the fitted curve at half-maximal effect.

Row | SMILES | Potency | activity change, negative = inhibition
1 | O=c1[nH]c(=O)n(CCc2ccc(F)cc2)c(O)c1/C=N/N1CCCCC1 |  | -5.95%
2 | Fc1ccc(C2N3CCCN23)cc1 (stereo not given) |  | 3.92%
3 | COc1ccc(-n2c(O)c(C(C)=Nc3ccc4c(c3)CCC4)c(=O)[nH]c2=O)cc1 |  | -0.92%
4 | CCCCCCCCCCCCn1ccc(=N)cc1 | 22.4 µM (active) | 
5 | CCCCC(=O)N/N=C/c1c(O)n(-c2ccccc2)c(=O)[nH]c1=O |  | -2.47%
6 | N#Cc1c(Cl)c(Cl)c(Cl)c(C#N)c1Cl | 3.98 µM (active) | 
7 | Cc1cc(-c2n[nH]c(=S)n2-c2ccc(C)c(C)c2)no1 | 3.98 µM (active) | 
8 | CC(=O)Cc1ccc(OC(C)C)cc1 |  | 10.3%
9 | COC1=C[C@]23CCCN2CCc2cc4c(cc2[C@@H]3[C@@H]1O)OCO4 |  | -6.17% [at 11.5 µM]
10 | O=C1CC(=O)N(Cc2ccccc2)C(=O)N1CCCCCCN1C(=O)CC(=O)N(Cc2ccccc2)C1=O |  | -1.77%
11 | C1CC[C@H]([C@@]23C[C@H](C[C@H]4CCCN[C@H]42)[C@@H]2CCCCN2C3)NC1 |  | -0.522% [at 11.5 µM]
12 | CNC(=O)Nc1ccc(C(O)(C(=O)OC)C(F)(F)F)cc1 (stereo not given) |  | -23.3%
13 | O=c1[nH]c(=O)n(-c2ccc(F)cc2)c(O)c1C=NCCN1CCCCC1 |  | -5%
14 | CN1CCN(/N=C/c2c[nH]c3ccccc23)CC1 |  | -3.79%
15 | CCCCC/C=C\C/C=C\C/C=C\C=C\[C@H](CCCC(=O)O)OO |  | -6.51% [at 11.5 µM]
